An excerpt weighted towards active compounds, which were near 3.5% of everything screened.
TSHR ag: qHTS Assay for Agonists of the Thyroid Stimulating Hormone Receptor. Thyrotropin receptor (Homo sapiens), P16473. HEK293-CNG-TSHR cells (CNG channel as cAMP sensor), membrane potential dye, cAMP. Potency, µM (highest dose often 57.1 µM), actives largely listed as activators. 73,000 tested, 0.48% active. AID 926, 2007; active = well fitted activation curve with a large enough effect in the main read-out, with a control signal flat, not every such curve was filed as active; inconclusive = small, poorly fitted or top-dose-only effect, or a change in a side signal; inactive = no such curve, though single readings can be large or run the other way; reference of the percent scale not stated here;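 also: the control signal comes from parental cells without the receptor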
Target sequence (P16473 whole entry, looked up): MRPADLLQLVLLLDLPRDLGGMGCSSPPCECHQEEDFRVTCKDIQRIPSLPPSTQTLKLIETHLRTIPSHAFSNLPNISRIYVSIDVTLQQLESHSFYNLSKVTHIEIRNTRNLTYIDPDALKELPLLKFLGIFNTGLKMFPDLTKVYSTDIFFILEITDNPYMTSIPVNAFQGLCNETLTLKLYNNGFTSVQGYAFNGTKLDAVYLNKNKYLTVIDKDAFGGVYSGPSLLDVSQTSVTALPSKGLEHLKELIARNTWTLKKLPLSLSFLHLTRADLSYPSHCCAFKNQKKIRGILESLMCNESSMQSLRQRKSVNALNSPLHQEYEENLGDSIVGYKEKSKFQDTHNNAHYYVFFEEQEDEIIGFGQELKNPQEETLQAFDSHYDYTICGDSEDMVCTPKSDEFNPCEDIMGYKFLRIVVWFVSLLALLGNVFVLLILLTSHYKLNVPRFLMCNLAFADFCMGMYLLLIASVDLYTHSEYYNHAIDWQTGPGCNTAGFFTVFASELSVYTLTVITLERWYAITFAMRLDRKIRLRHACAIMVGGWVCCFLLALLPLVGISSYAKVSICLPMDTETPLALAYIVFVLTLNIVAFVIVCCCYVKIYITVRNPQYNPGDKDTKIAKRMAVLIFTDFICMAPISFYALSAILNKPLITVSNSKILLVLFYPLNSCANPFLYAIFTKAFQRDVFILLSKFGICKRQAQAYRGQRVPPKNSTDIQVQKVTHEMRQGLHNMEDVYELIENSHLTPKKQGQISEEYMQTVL
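HEK 293 cells stably expressing TSHR and a cAMP-gated CNG channel; parental CNG-only cells as counterscreen. Cells preloaded 60 min with membrane potential dye plus 100 uM RO 20-1724, then compound 30 min; fluorescence read at 590 nm.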
HEK293 cAMP cs: qHTS Assay for Agonists of the Thyroid Stimulating Hormone Receptor: Activators of Intracellular cAMP Concentrations in Parental HEK 293; Potency, µM (doses to about 57.1 µM), most hits filed as activators; AID 938, 2007; 73,000 tested, 2.5% active; parental HEK293 CNG cAMP sensor, membrane potential fluorescence; active = well fitted activation curve with a large enough effect; inconclusive = small, poorly fitted or top-dose-only effect; inactive = no such curve, though single readings can be large or run the other way; also: nearly all actives have a fitted effect of over 55% in size
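Counterscreen for endogenous-receptor signalling: CNG-channel HEK 293 cells report cAMP rise by membrane depolarization. After 60 min dye equilibration with 100 uM RO 20-1724, compounds incubated 30 min before bottom-read fluorescence at 590 nm.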
IkB signaling: IkB Signaling. Potency, µM (series often up to 57.1 µM). AID 445, 2006. ABC-DLBCL IkBa-CBG/CBR dual luciferase ratio, 4 h; response scale: scaled: untreated 0%, proteasome inhibitor 100%. 110,000 tested, 0.04% active; active = well fitted curve in the direction sought with a large enough effect in the signal ratio, not every such curve was filed as active; inconclusive = small, poorly fitted or top-dose-only effect, or a change in a side signal; the % refers to the signal ratio;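 also: the direction sought is a rising ratio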
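In this assay, an IκBα–CBG68 fusion accumulates when IKK-driven degradation is blocked; native CBR normalizes for cell number. OCI-Ly3 cells were treated 4 h with compound and doxycycline, then green and red light read after Chroma-Glo addition.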
CRE-bla Fsk: Cell signaling CRE-BLA (Fsk stim); CHO CRE-bla reporter (cAMP response element driving beta-lactamase), forskolin EC10, beta-lactamase ratio; Potency, µM (top dose mostly 38.2 µM), usual class: activators; 71,000 tested, 2.5% active; AID 662, 2007; active = well fitted activation curve with a large enough effect in the signal ratio, with a control signal flat, not every such curve was filed as active; inconclusive = small, poorly fitted or top-dose-only effect, or effect the other way, or a change in a side signal; the % refers to the signal ratio
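CHO CRE-bla cells, overnight plating in Opti-MEM with 0.5% dialyzed FBS; cpd titration + EC10 NKH 477, 3 h 37 °C; CCF4 2 h RT; ex 405/em 460 vs 530 ratio → %Activity, AC50.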
Hsp90 Hop PPI: qHTS Assay for Disrupters of an Hsp90 Co-Chaperone Interaction; Hsp90 C-terminal peptide / TPR2A (Hop) interaction, human; AlphaScreen TPR2A-His6 binding biotin-Hsp90 C-terminal peptide; 71,000 tested, 0.44% active; Potency, µM (highest dose often 57 µM); active = well fitted curve in either direction with a large enough effect; inconclusive = small, poorly fitted or top-dose-only effect, or another doubt
Hits are given with their value; – = inactive; ? = inconclusive; · = no result given; [ ] = another dose, or the depositor's remark.

SMILES	TSHR ag	HEK293 cAMP cs	IkB signaling	CRE-bla Fsk	Hsp90 Hop PPI
O=C(CSc1n[nH]c(=O)n1C1CC1)Nc1cc(Cl)ccc1Oc1ccccc1	?	13µM	?	?	–
CCn1c(=O)cc(SCC(=O)NCc2ccccn2)c2ccccc21	–	–	–	7.9µM	–
CCOC(=O)c1ccc(COC(=O)c2nonc2N)cc1	–[11.4 µM]	–	–	–	–
COCC(=O)N(Cc1cc2cc(OC)ccc2[nH]c1=O)c1ccccc1	–	–	–	?	–
OCCN[C@@H]1c2cc(Cl)ccc2-c2c(Cl)cc(Cl)cc21	–[11.4 µM]	–[11.4 µM]	–[11.4 µM]	–[7.6 µM]	–[11 µM]
COc1ccc2nc3c(cc2c1)Cc1ccccc1-3	?	25µM	·	?	?
Cc1nn(-c2ccc(N3CCCC3)nn2)c(C)c1CCC(=O)N1CCN(c2ccccc2F)CC1	·	·	–	·	·
Oc1c(C(c2ccccc2)N2CCC(O)CC2)sc2nc(-c3ccco3)nn12 (stereo not drawn)	·	·	–	·	·
Cc1cc(C)n2nc(SCc3cc(=O)n4ccccc4n3)nc2n1	–	–	–	1µM	–
CCOc1cccc2cc(-c3cn4cc(C)ccc4n3)c(=O)oc12	–	–	–	1µM	–
O=C(O)CSc1nnc(CNc2ccc(Cl)cc2)n1Cc1ccccc1	?	32µM	–	–	–
Cc1noc(C)c1-c1cncnc1N(C)Cc1ccco1	?	?	–[11.4 µM]	–	–
COC(=O)[C@@]1(Cc2ccc(OC)cc2)[C@H]2c3cc(C(=O)N(C)C)n(CCO)c3C[C@H]2CN1C(=O)c1ccccc1	–	–	·	–	–
CCC(c1nnnn1C1CCCCC1)N1CCN(C2CCCC2)CC1 (stereo not drawn)	?	5.01µM	–	–	–
Cc1cc(C)c(NC(=O)CN2C(=O)NC3(CCCCC3)C2=O)c(C)c1	–	–	–	–	–
O=C1c2ccccc2NC2CCCCC12 (stereo not drawn)	?	5µM	–	?	–
COC(=O)[C@@]1(Cc2ccc(OC)cc2)[C@H]2c3cc(C(=O)N(C)C)n(Cc4ccc(C)o4)c3C[C@H]2CN1C(=O)c1ccccc1	?	15.8µM	·	–	–
COC(=O)c1cc2c(C)nn(-c3ccccc3)c2s1	–	–	–	?	–
C[C@@H]1C=C[C@](Cc2ccccc2)(C(=O)NCCN2CCOCC2)N1C(=O)c1ccccc1	?	16µM	·	–	–
CCN(CC)S(=O)(=O)c1ccc(N2CCCC2)c(C(=O)OCC(=O)/C(C#N)=C(\C)N)c1	25.1µM	–	–	?	–
COC(=O)C1=C(C)NC(C)=C(C(=O)OC)C1c1ccc(N(C)C)cc1	20µM	–	–	?	–
CCCCCCn1c(SCC(C)C)nc2c1c(=O)[nH]c(=O)n2C	?	25µM	–	–	–
CN1CCc2ccccc2[C@@H]1Cc1ccccc1NC(=O)c1sc2ccccc2c1Cl	·	–[11.4 µM]	–[11.4 µM]	–[7.6 µM]	–[11 µM]
CCCC1(C(=O)OC)C=C2C(=C(C(C)C)C(=O)C2C)CN1 (stereo not drawn)	?	?	·	?	–
O=C(NC1CCCCC1)C(c1cccs1)N(Cc1cccs1)C(=O)c1ccco1 (stereo not drawn)	?	0.4µM	–	–	–
SMILES	TSHR ag	HEK293 cAMP cs	IkB signaling	CRE-bla Fsk	Hsp90 Hop PPI
Cc1c(CNC2CCCCC2)c(C(=O)O)c(C)n1Cc1ccc(F)cc1	·	·	–	·	·
CCNC(=O)c1nc[nH]c1C(=O)NCC	–	–	–	–	–
COc1cc2c(C#N)c(N3CCOCC3)nc(N)c2c(N)n1	–	–	–	10µM	–
CCc1c(C)c2ccc(O)c(CN3CCN(c4ccc(F)cc4)CC3)c2oc1=O	·	·	–	·	·
COc1ccccc1-c1nnc(SCC(=O)NC2CCCCC2)o1	–	–	?	–	–
CCOC(=O)c1ccccc1NC(=O)C1COc2ccccc2O1 (stereo not drawn)	?	25µM	–	?	?
Cc1cc(-n2c(C)cc(C(=O)CSc3ncnc4ccccc34)c2C)no1	?	7.9µM	?	–	–
CN1Cc2cc(C(=O)c3cc(Cl)cc(CSc4ncccn4)c3O)cnc2NC1=O	16µM	–	?	4µM	–
COCCOC(=O)c1c(C)oc2ccc(OC(=O)c3cccs3)cc12	?	?	–	–	?
Cc1ccc(-c2noc(COc3ccccc3C)n2)cc1	?	25.1µM	–	–	–
COc1ccc(NC(=O)Cn2c(-c3ccc(F)cc3)cc(C(C)=O)c2C)c(OC)c1	·	·	–	·	·
COC(=O)C1=C(C)NC(C)=C(C(=O)OC)C1c1cn(-c2ccccc2)nc1-c1ccco1	1.6µM	–	–	–	–
CC1CCN(S(=O)(=O)c2ccc3c(c2)N(CC(=O)NC(C)C)C(=O)CO3)CC1	·	·	–	·	·
CCOCCCn1c(C)nc2c(c1=O)c1nc3ccccc3nc1n2CCC1=CCCCC1	?	20µM	–	?	–
CC[C@@H]1[C@H]2CCCCN3[C@@H]2[C@@H](C[C@H]3[C@@H]2C[C@H](C)C(=O)O2)[C@@H]2[C@H]1OC(=O)[C@H]2C	–	–	–[11.4 µM]	?	–
COc1ccc(CCNc2oc(Cc3cccc4ccccc34)nc2C#N)cc1OC	20µM	–	?	?	?
Cn1c(C(=O)NCc2ccc(Cl)cc2)cc2c(=O)n(C)c3ccccc3c21	·	·	–	·	·
O=C(Nc1ccccc1N1CCCCC1)c1cccs1	?	25µM	–	?	–
CCN(CC)S(=O)(=O)c1cccc(-c2nnc(SCCOc3ccccc3)o2)c1	?	7.9µM	–	–	?
O=C(c1ccccc1Cl)N1CCN(c2ccccn2)CC1	–	–	–	–	–
CCn1c(=O)c(C(=O)Nc2cccnc2)c(O)c2ccccc21	–	–	?	–	–
COc1ccc(CNc2nc(-c3cccnc3)nn2C(=O)c2cccs2)cc1	–	–	–	5µM	–
COC(=O)c1cc(-c2ccc3ccccc3c2)[nH]c(=O)c1C#N	–[11.4 µM]	–[11.4 µM]	–[11.4 µM]	–[7.6 µM]	–[11 µM]
CN(C)c1nc(N)c(C(=O)N=C(N)N)nc1Cl	?	25.1µM	–	–	–
CCCCC[C@H](O)C=C[C@H]1[C@H](O)CC(=O)[C@H]1CCCCCCC(=O)O	?	0.01µM	–	?	?
CC1(C)Cc2ccccc2-c2nnc(SCc3ccc(C#N)cc3)n21	?	25µM	–	?	–
COCCN1CCN(c2c(C)c(C)nc3cc(-c4cccc(OC)c4)nn23)CC1	–	–	–	–	–
COc1cccc(CNC(=O)CCc2cn(Cc3ccccc3Cl)c3ccccc23)c1	·	·	–	·	·

Screening results from PubChem BioAssay.
